This passage reports growth results from PubChem BioAssay (NCI).

Test systems include NCI-H23 lung; NCI-H226 lung; NCI-H322M lung; HOP-62 NSCLC; NCI-H460 lung; HOP-92 NSCLC; NCI-H522 lung; A549/ATCC NSCLC; 786-0 renal; COLO 205 colon.
Holding throughout (experiment): NCI-60 one-dose screen, 48 h (100 = growth as untreated, 0 = no growth, -100 = all killed)
Settings in all cases: 10 µM unless noted

The structures appear in SMILES notation. About 83,000 compounds went through this panel and 20% of them were active in at least one assay; those are over-represented in the sample as a whole.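 Growth was measured after 48 h exposure to one concentration of compound in 96-well plates. Values under 10 count as active.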 Values without a mark were called inactive. Active and inactive are the calls of the source.

`C[C@@H]1C[C@H](N)C[C@H](c2ccncc2NC(=O)c2ccc(F)c(-c3c(F)cccc3F)n2)C1`: the growth in the assay with NCI-H23 lung was 73.3%; in the assay with NCI-H226 lung, 53.6%; in the assay with NCI-H322M lung, 71%; in the assay with HOP-62 NSCLC, 49.1%; with NCI-H460 lung, 62.5%; in the assay with HOP-92 NSCLC it was 10.4%. Also, the growth is 46.4% in the assay with NCI-H522 lung, 48.7% in the assay with A549/ATCC NSCLC, 56.1% with 786-0 renal and -33.4% (active) with COLO 205 colon.

On to `COc1cccc(NC(=O)[C@H](C(C)C)n2c(=O)[nH]c3ccccc3c2=O)c1`, for which the growth with NCI-H23 lung is 99.8%; in the assay on NCI-H226 lung, 92.4%; in the assay on NCI-H322M lung it was 117%; with HOP-62 NSCLC it was 102%; in the assay on NCI-H460 lung it was 103%; in the assay with HOP-92 NSCLC, 110%. For the same compound, the growth with NCI-H522 lung was 99.1%; with A549/ATCC NSCLC, 97.9%; with 786-0 renal, 105%; with COLO 205 colon, 108%.

As to `CCOC(=O)C(Nc1ccccc1)C(=O)OCC`, the growth is 108% in the assay on NCI-H23 lung; 99.6% with NCI-H226 lung; 88.1% in the assay on NCI-H322M lung; 101% with HOP-62 NSCLC; 115% in the assay with NCI-H460 lung; 72.9% in the assay on HOP-92 NSCLC. In addition, the growth was 102% in the assay on NCI-H522 lung, 100% with A549/ATCC NSCLC, 110% in the assay on 786-0 renal and 119% with COLO 205 colon.

In the case of `COc1ccc(/C(=C\c2cc(OC)c(OC)c(OC)c2)C(=O)N2CCCNCC2)cc1`, the growth is 104% with NCI-H23 lung; 100% in the assay with NCI-H226 lung; 103% in the assay with NCI-H322M lung; 106% in the assay with HOP-62 NSCLC; 110% with NCI-H460 lung; 102% with HOP-92 NSCLC. The growth in the assay on NCI-H522 lung was 100%; with A549/ATCC NSCLC, 105%; with 786-0 renal, 111%; with COLO 205 colon, 110%.

With `COc1cccc2nc(Nc3cccc(NC(=O)c4cc(N5CCOCC5)cc(C(F)(F)F)c4)c3)ccc12`, the growth in the assay on NCI-H23 lung was 78.4%; in the assay on NCI-H226 lung, 47.8%; in the assay with NCI-H322M lung, 68.6%; in the assay with HOP-62 NSCLC, 78.6%; with NCI-H460 lung it was 49.2%; in the assay with HOP-92 NSCLC, 47.9%. Besides, the growth is 81.3% with NCI-H522 lung, 37.3% with A549/ATCC NSCLC, 65.8% with 786-0 renal and 62.5% in the assay on COLO 205 colon.

As to `COc1ccc(C(=O)C(CN(C)C)c2ccccc2)cc1` (stereo not given), the growth in the assay with NCI-H23 lung was 13.2%; with NCI-H226 lung, 71.5%; in the assay on NCI-H322M lung, 96%; with HOP-62 NSCLC it was 83.6%; in the assay with NCI-H460 lung, 47.7%; in the assay on HOP-92 NSCLC, -4.35% (active). Moreover, the growth in the assay with NCI-H522 lung is -73.9% (active); in the assay on A549/ATCC NSCLC, 72.6%; in the assay on 786-0 renal, -36.2% (active); in the assay with COLO 205 colon, 22.8%.

On to `C#CC[C@@H]1C[C@]2(C)[C@H]3CC=C4[C@H]5[C@@H](C)[C@H](C)CC[C@]5(C(=O)NCCCN5CCN(CCCN)CC5)CC[C@@]4(C)[C@]3(C)CC[C@H]2C(C)(C)[C@H]1OC(C)=O`, for which the growth with NCI-H23 lung is 19.8%; with NCI-H226 lung it was 86.5%; in the assay with NCI-H322M lung, -48.2% (active); in the assay on HOP-62 NSCLC it was 58.9%; in the assay with NCI-H460 lung, -60.7% (active); in the assay with HOP-92 NSCLC, -20.5% (active). Also, the growth in the assay on NCI-H522 lung was -55.4% (active); with A549/ATCC NSCLC, -23.5% (active); with 786-0 renal, -97% (active); in the assay on COLO 205 colon it was -69.9% (active).

For `COc1ccc(/C(=C\c2cc(OC)c(OC)c(OC)c2)C(=O)N2CCN(c3ccccc3)CC2)cc1O`, the growth in the assay with NCI-H23 lung is 99.2%; in the assay with NCI-H226 lung, 98.8%; in the assay on NCI-H322M lung it was 100%; in the assay with HOP-62 NSCLC, 99%; with NCI-H460 lung, 106%; with HOP-92 NSCLC, 85.9%. Further, the growth is 84.4% in the assay on NCI-H522 lung, 90% with A549/ATCC NSCLC, 103% with 786-0 renal and 111% in the assay on COLO 205 colon.

As for `C=CCn1c(SCC(=O)Nc2ccc(C(=O)/C=C/c3ccc(Cl)cc3)cc2)nnc1-c1ccc(Cl)cc1`, the growth in the assay with NCI-H23 lung was 82.8%; in the assay on NCI-H226 lung, 83.1%; in the assay on NCI-H322M lung it was 110%; in the assay on HOP-62 NSCLC, 78.2%; in the assay with NCI-H460 lung it was 99.5%; in the assay on HOP-92 NSCLC, 91%. Moreover, the growth in the assay on NCI-H522 lung is 68.4%; with A549/ATCC NSCLC, 73.8%; in the assay on 786-0 renal, 93.9%; with COLO 205 colon, 98.3%.

For the compound `O=C(CS)OCC(COC(=O)CS)(COC(=O)CS)COC(=O)CS`, the growth in the assay on NCI-H23 lung was 85%; with NCI-H226 lung, 98.1%; with NCI-H322M lung, 58.3%; in the assay with HOP-62 NSCLC, 105%; in the assay with NCI-H460 lung it was 75.2%; in the assay on HOP-92 NSCLC it was 108%. The growth in the assay on NCI-H522 lung was 76.4%; in the assay with A549/ATCC NSCLC, 93.9%; in the assay on 786-0 renal, 103%; in the assay with COLO 205 colon it was 105%.

Take `F`: the growth was 41.1% [6.87 mM] in the assay with NCI-H23 lung; 90.6% [6.87 mM] in the assay on NCI-H226 lung; 46.4% [6.87 mM] with NCI-H322M lung; 10.7% [6.87 mM] in the assay on HOP-62 NSCLC; 45.1% [6.87 mM] with NCI-H460 lung; -5.03% [6.87 mM] (active) in the assay on HOP-92 NSCLC. For the same compound, the growth in the assay on NCI-H522 lung was 56.8% [6.87 mM]; in the assay on A549/ATCC NSCLC it was 18% [6.87 mM]; with 786-0 renal, -1.01% [6.87 mM] (active); in the assay on COLO 205 colon, 40.3% [6.87 mM].

Take `Clc1ccc(-c2nc(Br)cn3ccnc23)cc1`: the growth was 85.5% in the assay with NCI-H23 lung; 74.6% with NCI-H226 lung; 93% with NCI-H322M lung; 84.3% in the assay on HOP-62 NSCLC; 91.5% in the assay with NCI-H460 lung; 53.6% in the assay on HOP-92 NSCLC. The growth was 84.6% in the assay with NCI-H522 lung, 104% in the assay with A549/ATCC NSCLC, 97.7% with 786-0 renal and 94.5% in the assay on COLO 205 colon.

Turning to `CN(C)c1ccc(/C=C(\C#N)c2nc3ccccc3n2C)cc1`, the growth in the assay on NCI-H23 lung is 58.9%; in the assay on NCI-H226 lung, 77.8%; in the assay with NCI-H322M lung, 46.5%; in the assay on HOP-62 NSCLC, 89.7%; in the assay with NCI-H460 lung, 13.8%; with HOP-92 NSCLC, 86.4%. Besides, the growth was 3.96% (active) in the assay on NCI-H522 lung, 31% in the assay with A549/ATCC NSCLC, 47.4% with 786-0 renal and 19.4% in the assay with COLO 205 colon.

On to `COc1ccc(-c2oc(=O)ccc2-c2cc(OC)c(OC)c(OC)c2)cc1F`, for which the growth with NCI-H23 lung is 81.4%; with NCI-H226 lung, 82.9%; in the assay on NCI-H322M lung, 95.4%; in the assay on HOP-62 NSCLC, 67.3%; in the assay on NCI-H460 lung, 56.3%; in the assay on HOP-92 NSCLC, 62.6%. The growth with NCI-H522 lung is 50.8%; with A549/ATCC NSCLC, 27.8%; in the assay on 786-0 renal it was 75.2%; in the assay with COLO 205 colon, 57.5%.
